The whole screen tested about 5,500 compounds, of which about 2,000 (36%) were called active. About 18% were inconclusive and are not listed. No stated cut-off is given here; in the data, active means normalized growth mostly below about 0.91 (no sharp cut-off); inconclusive means no clear call, values can overlap the other calls; inactive means mostly above about 0.92. This is one part of the list.
Experiment: chemical genetic growth profiling, strain panel (AID 1159580);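 further: tested at 20 µM; growth read once vehicle control cultures reached saturation at 30 °C; 1 = growth at the plate median or of vehicle wells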
Conditions: S. cerevisiae deletion strains, growth OD
[1] = locus YAR019C, strain CDC15, stronger effect = lower value
[2] = locus YBL105C, strain PKC1, stronger effect = lower value
[3] = locus YBR135W, strain CKS1, stronger effect = lower value
[4] = locus YBR136W, strain MEC1, stronger effect = lower value
[5] = locus YBR160W, strain CDC28, stronger effect = lower value
[6] = locus YDL017W, strain CDC7, stronger effect = lower value
[7] = locus YDL028C, strain MPS1, stronger effect = lower value
[8] = locus YDL101C, strain DUN1, stronger effect = lower value
[9] = locus YDL108W, strain KIN28, stronger effect = lower value
[10] = locus YDL132W, strain cdc53, stronger effect = lower value
[11] = locus YDL214C, strain PRR2, stronger effect = lower value
[12] = locus YDR052C, strain DBF4, stronger effect = lower value
[13] = locus YDR054C, strain cdc34, stronger effect = lower value
[14] = locus YDR226W, strain ADK1, stronger effect = lower value
[15] = locus YDR477W, strain SNF1, stronger effect = lower value
[16] = locus YER123W, strain YCK3, stronger effect = lower value
[17] = locus YER133W, strain GLC7, stronger effect = lower value
[18] = locus YFL009W, strain cdc4, stronger effect = lower value
[19] = locus YFL029C, strain CAK1, stronger effect = lower value
[20] = locus YFR003C, strain YPI1, stronger effect = lower value
[21] = locus YFR019W, strain FAB1, stronger effect = lower value
[22] = locus YFR028C, strain CDC14, stronger effect = lower value
[23] = locus YGR040W, strain KSS1, stronger effect = lower value
[24] = locus YGR052W, strain FMP48, stronger effect = lower value
[25] = locus YGR092W, strain DBF2, stronger effect = lower value
[26] = locus YHR030C, strain SLT2, stronger effect = lower value
[27] = locus YHR079C, strain IRE1, stronger effect = lower value
[28] = locus YHR082C, strain KSP1, stronger effect = lower value
[29] = locus YHR205W, strain SCH9, stronger effect = lower value
[30] = locus YIL147C, strain SLN1, stronger effect = lower value
[31] = locus YJL095W, strain BCK1, stronger effect = lower value
[32] = locus YJL128C, strain PBS2, stronger effect = lower value
[33] = locus YJL157C, strain FAR1, stronger effect = lower value
[34] = locus YJR016C, strain ILV3, stronger effect = lower value
[35] = locus YJR066W, strain TOR1 (second series), stronger effect = lower value
[36] = locus YJR066W, strain TOR1, stronger effect = lower value
[37] = locus YKL048C, strain ELM1, stronger effect = lower value
[38] = locus YKL067W, strain YNK1, stronger effect = lower value
[39] = locus YKL101W, strain HSL1, stronger effect = lower value
[40] = locus YKL193C, strain SDS22, stronger effect = lower value
[41] = locus YKL203C, strain TOR2, stronger effect = lower value
[42] = locus YLR113W, strain HOG1, stronger effect = lower value
[43] = locus YLR133W, strain CKI1, stronger effect = lower value
[44] = locus YLR403W, strain SFP1, stronger effect = lower value
[45] = locus YML070W, strain DAK1, stronger effect = lower value
[46] = locus YMR001C, strain CDC5, stronger effect = lower value
[47] = locus YMR205C, strain PFK2 (second series), stronger effect = lower value
[48] = locus YMR277W, strain FCP1, stronger effect = lower value
[49] = locus YNL006W, strain LST8, stronger effect = lower value
[50] = locus YNL020C, strain ARK1, stronger effect = lower value
[51] = locus YNL161W, strain CBK1, stronger effect = lower value
[52] = locus YNL183C, strain NPR1, stronger effect = lower value
[53] = locus YNL207W, strain RIO2, stronger effect = lower value
[54] = locus YNL222W, strain SSU72, stronger effect = lower value
[55] = locus YNL307C, strain MCK1 (second series), stronger effect = lower value
[56] = locus YOL078W, strain AVO1, stronger effect = lower value
[57] = locus YOL136C, strain PFK27, stronger effect = lower value
[58] = locus YOR061W, strain CKA2, stronger effect = lower value
[59] = locus YOR119C, strain RIO1, stronger effect = lower value
[60] = locus YOR231W, strain MKK1, stronger effect = lower value
[61] = locus YOR329C, strain SCD5, stronger effect = lower value
[62] = locus YPL031C, strain PHO85, stronger effect = lower value
[63] = locus YPL153C, strain RAD53, stronger effect = lower value
[64] = locus YPL209C, strain IPL1, stronger effect = lower value
[65] = locus YPL256C, strain CLN2, stronger effect = lower value
[66] = locus YPR025C, strain CCL1, stronger effect = lower value
[67] = locus YPR106W, strain ISR1, stronger effect = lower value
[68] = locus YPR111W, strain DBF20, stronger effect = lower value
[69] = strain NNK1, stronger effect = lower value
[70] = strain TSCII, stronger effect = lower value

Measured: normalized growth

N#CCC(=O)NNC(=S)Nc1ccc(Cl)c(Cl)c1
inactive: [1] 0.991 | [2] 0.985 | [3] 0.981 | [4] 0.983 | [5] 0.991 | [6] 0.987 | [7] 0.986 | [8] 0.981 | [9] 0.98 | [10] 0.974 | [11] 0.938 | [12] 0.988 | [13] 0.98 | [14] 0.982 | [15] 0.929 | [16] 0.895 | [17] 0.92 | [18] 0.98 | [19] 0.989 | [20] 0.979 | [21] 0.969 | [22] 0.979 | [23] 0.93 | [24] 0.955 | [25] 0.965 | [26] 0.931 | [27] 0.965 | [28] 1.04 | [29] 0.96 | [30] 0.986 | [31] 0.932 | [32] 0.943 | [33] 0.931 | [34] 0.978 | [35] 0.913 | [36] 1.07 | [37] 0.97 | [38] 0.936 | [39] 0.942 | [40] 0.975 | [41] 1.01 | [42] 0.881 | [43] 0.96 | [44] 0.963 | [45] 0.93 | [46] 0.979 | [47] 0.942 | [48] 0.982 | [49] 0.984 | [50] 0.964 | [51] 0.981 | [52] 1.04 | [53] 0.978 | [54] 0.984 | [55] 0.962 | [56] 0.975 | [57] 0.95 | [58] 0.95 | [59] 0.988 | [60] 0.975 | [61] 0.985 | [62] 0.916 | [63] 0.916 | locus YPL204W, strain HRR25, stronger effect = lower value 0.917 | [64] 0.987 | [65] 0.956 | [66] 0.988 | [67] 0.975 | [68] 0.976 | [69] 0.988 | [70] 0.983

Cc1c(Cl)cccc1NC(=S)Nc1ccc(Cl)cc1C(=O)c1ccccc1
inactive: locus YAL013W, strain DEP1, stronger effect = lower value 0.999 | locus YBR229C, strain ROT2, stronger effect = lower value 0.991 | locus YCL061C, strain MRC1, stronger effect = lower value 0.985 | [8] 0.993 | locus YDR150W, strain NUM1, stronger effect = lower value 0.987 | locus YEL061C, strain CIN8, stronger effect = lower value 1 | locus YGR078C, strain PAC10, stronger effect = lower value 0.968 | [26] 0.894 | locus YHR087W, strain rtc3, stronger effect = lower value 0.99 | locus YJR043C, strain POL32, stronger effect = lower value 0.989 | locus YJR075W, strain HOC1, stronger effect = lower value 0.971 | locus YLR039C, strain RIC1, stronger effect = lower value 0.907 | locus YLR058C, strain SHM2 (second series), stronger effect = lower value 1.01 | locus YLR085C, strain ARP6, stronger effect = lower value 0.969 | locus YLR262C, strain YPT6, stronger effect = lower value 0.946 | locus YML094W, strain GIM5, stronger effect = lower value 0.98 | locus YMR219W, strain ESC1, stronger effect = lower value 0.991 | locus YMR263W, strain SAP30, stronger effect = lower value 0.993 | locus YMR307W, strain GAS1, stronger effect = lower value 0.924 | locus YNL153C, strain GIM3, stronger effect = lower value 0.984 | locus YNL298W, strain CLA4 (second series), stronger effect = lower value 0.987 | locus YNL322C, strain KRE1, stronger effect = lower value 0.986 | locus YNR030W, strain Alg12, stronger effect = lower value 0.969 | locus YPL055C, strain LGE1, stronger effect = lower value 0.98 | locus YPL241C, strain CIN2, stronger effect = lower value 0.969 | locus YPR135W, strain CTF4, stronger effect = lower value 0.956

O=C(c1ccccc1)c1cc(Cl)ccc1NC(=S)Nc1ccc(F)cc1
inactive: [1] 0.984 | [2] 0.992 | [3] 0.99 | [4] 0.987 | [5] 0.998 | [6] 0.996 | [7] 0.994 | [8] 0.996 | [9] 0.985 | [10] 0.992 | [11] 0.968 | [12] 0.994 | [13] 0.994 | [14] 0.993 | [15] 0.982 | [16] 0.95 | [17] 0.977 | [18] 0.986 | [19] 0.987 | [20] 0.988 | [21] 0.945 | [22] 0.991 | [23] 0.967 | [24] 1.02 | [25] 0.989 | [26] 0.97 | [27] 0.997 | [28] 1.12 | [29] 0.988 | [30] 0.994 | [31] 0.988 | [32] 0.947 | [33] 0.962 | [34] 0.988 | [35] 0.937 | [36] 1.05 | [37] 0.99 | [38] 0.968 | [39] 0.971 | [40] 0.991 | [41] 1 | [43] 0.983 | [44] 0.974 | [45] 0.978 | [46] 0.995 | [47] 0.977 | [48] 0.976 | [49] 0.992 | [50] 0.983 | [51] 0.992 | [52] 1.02 | [53] 0.992 | [54] 0.987 | [55] 0.968 | [56] 0.999 | [57] 0.969 | [58] 0.973 | [59] 1.05 | [60] 0.994 | [61] 0.993 | [62] 0.969 | [63] 0.988 | [64] 0.993 | [65] 0.985 | [66] 0.99 | [67] 0.997 | [68] 0.963 | [69] 0.995 | [70] 0.991
active: [42] 0.858

Source: PubChem BioAssay AID1159580 (chemical genetic matrix, 2015)
